Measured values: PubChem BioAssay (NCATS)
Values without a mark were called inactive. Records with an inconclusive call do not appear. A call without a number means that no potency is given here. Active and inactive are the calls of the source. Unless noted, the call rests on the fitted dose curve; in most records, active means well fitted curve in the direction sought with a large enough effect; inconclusive means small, poorly fitted or top-dose-only effect, or another doubt; inactive means no such curve, though single readings can be large; an effect the other way counts as inactive or inconclusive.

How the values were obtained:
[1] = molecular target: Lysosomal acid glucosylceramidase (Homo sapiens) (UniProt P04062); experiment: Glucocerebrosidase-p2 (AID 348; in the data active means potency below about 10 µM; further: potency means the concentration at half of the fitted maximal effect); conditions: purified GBA, blue fluorogenic substrate, 40 min
Sequence of Lysosomal acid glucosylceramidase (Homo sapiens) (P04062 whole entry, looked up): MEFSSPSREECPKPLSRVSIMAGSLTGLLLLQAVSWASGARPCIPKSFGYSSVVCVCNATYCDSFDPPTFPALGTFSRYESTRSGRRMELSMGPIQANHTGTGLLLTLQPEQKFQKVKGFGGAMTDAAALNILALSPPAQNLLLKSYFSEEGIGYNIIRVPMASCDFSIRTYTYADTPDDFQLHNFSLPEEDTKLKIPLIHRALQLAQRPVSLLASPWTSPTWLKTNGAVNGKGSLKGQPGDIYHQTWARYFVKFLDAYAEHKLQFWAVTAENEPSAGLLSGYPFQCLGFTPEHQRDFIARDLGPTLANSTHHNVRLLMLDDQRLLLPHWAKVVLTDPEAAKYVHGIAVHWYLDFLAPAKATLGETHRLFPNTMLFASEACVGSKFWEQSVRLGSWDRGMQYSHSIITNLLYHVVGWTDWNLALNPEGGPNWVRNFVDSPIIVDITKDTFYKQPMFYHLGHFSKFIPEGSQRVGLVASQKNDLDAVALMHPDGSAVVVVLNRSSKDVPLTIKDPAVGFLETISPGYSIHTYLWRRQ
How it was run: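 Compounds titrated from 0.6 nM upwards against 0.2 nM enzyme in pH 5.9 citric acid/KH2PO4, taurocholate, tween-20; blue fluorogenic substrate 80 uM, 40 min room temperature, stopped and read Ex 365/Em 440 for AC50.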

[2] = AP1 Signaling Pathway (AID 357; active means well fitted curve in either direction with a large enough effect, not every such curve was filed as active); conditions: ME-180 AP-1-bla reporter, EGF-induced, beta-lactamase ratio, 5 h; at 7.69 µM (top of the series) unless noted
How it was run: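 Titration-series screen for positive or negative modulators of EC50 EGF-induced signaling in ME-180 cells carrying an AP-1-driven beta-lactamase reporter. After 5 hours at 37 degrees Celsius, CCF4 460nm/530nm emission ratio gave %Activity; AC50 values derived.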

[3] = NFAT Signaling Pathway (AID 444; active means well fitted curve in either direction with a large enough effect, not every such curve was filed as active;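 further: carbachol stimulus at about its EC50 of 1 µM final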); conditions: Jurkat NFAT-bla M1, carbachol, beta-lactamase ratio, 5 h; at 7.69 µM (top of the series) unless noted
How it was run: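 Jurkat cells with NFAT-driven β-lactamase reporter and co-expressed M1 receptor, stimulated with carbachol (final 1 uM, ~EC50), compound titration, 5 h at 37 °C. CCF4 loaded 1 h at RT; 460/530 nm ratio gave %activity and AC50.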

[4] = Stat Signaling Pathway (AID 446; active means well fitted curve in either direction with a large enough effect, not every such curve was filed as active;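 further: ME-180 cervical cancer cells given 40 pM IL-6 alongside compound; SIE-controlled beta-lactamase reporter measured as 460/530 nm FRET emission ratio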); conditions: ME-180 SIE beta-lactamase reporter, IL-6 stimulated, 5 h; at 7.69 µM (top of the series) unless noted
How it was run: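 Screening format detects activators and inhibitors alike: ME-180 SIE-bla cells stimulated at 40 pM IL-6 for 5 hrs with compound, then dual-emission beta-lactamase read at 405 nm excitation.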

[5] = molecular target: Glucocorticoid receptor (Homo sapiens) (UniProt P04150); experiment: GR-GFP Redistribution (AID 450;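 active means compounds whose dose series gives a full or clear partial fitted curve of increased nuclear translocation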; further: potency means the concentration at half of the fitted maximal effect); conditions: U2OS GR-GFP nuclear translocation, laser cytometry, 2 h
Sequence of Glucocorticoid receptor (Homo sapiens) (P04150 whole entry, looked up, the tested form may be a part): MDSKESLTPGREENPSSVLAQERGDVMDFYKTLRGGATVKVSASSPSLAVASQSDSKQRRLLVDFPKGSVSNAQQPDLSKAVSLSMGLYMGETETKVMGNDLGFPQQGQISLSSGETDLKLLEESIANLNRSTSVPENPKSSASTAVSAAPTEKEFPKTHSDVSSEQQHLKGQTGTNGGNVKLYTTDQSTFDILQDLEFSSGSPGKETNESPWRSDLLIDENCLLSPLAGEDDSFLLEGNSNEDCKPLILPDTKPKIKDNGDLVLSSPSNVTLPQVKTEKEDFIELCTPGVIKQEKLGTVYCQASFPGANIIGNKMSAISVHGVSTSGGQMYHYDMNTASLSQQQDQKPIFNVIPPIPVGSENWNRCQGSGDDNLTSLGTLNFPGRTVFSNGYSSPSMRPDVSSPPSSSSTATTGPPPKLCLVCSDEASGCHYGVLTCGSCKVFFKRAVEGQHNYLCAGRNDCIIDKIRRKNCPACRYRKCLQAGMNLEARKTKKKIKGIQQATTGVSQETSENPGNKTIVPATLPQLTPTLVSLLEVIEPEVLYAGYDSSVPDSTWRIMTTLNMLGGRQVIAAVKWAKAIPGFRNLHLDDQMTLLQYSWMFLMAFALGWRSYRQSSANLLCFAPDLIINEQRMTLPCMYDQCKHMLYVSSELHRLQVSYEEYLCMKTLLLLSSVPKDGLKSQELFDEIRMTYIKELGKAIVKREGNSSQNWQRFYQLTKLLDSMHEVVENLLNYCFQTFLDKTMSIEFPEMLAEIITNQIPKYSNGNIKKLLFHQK

[6] = molecular target: Glucocorticoid receptor (Homo sapiens) (UniProt P04150); experiment: GR-EFC Redistribution (AID 451; calls by dose curve; further: potency means the concentration at half of the fitted maximal effect); conditions: CHO-K1 GR-EFC translocation, beta-gal luminescence, 2 h
How it was run: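 CHO-K1 cells expressing nuclear EA and GR-ED fragments of b-gal; compounds titrated up to 46 uM final, 2 h at 37 C. GR nuclear translocation read as complemented b-gal luminescence after 1 h RT detection.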

[7] = molecular target: Mitogen-activated protein kinase 10 (Mus musculus) (UniProt Q61831); experiment: JNK3 AlphaScreen Assay (AID 530; active means well fitted curve in either direction with a large enough effect, not every such curve was filed as active;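 further: kinase came from lysate of stimulated human HepG2 cells; signal reports phosphorylation of biotinylated GST-cJun 1-79 at Ser73 with 10 µM ATP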); conditions: JNK3 lysate, c-Jun phosphorylation; series mostly up to 57.1 µM
How it was run: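 Pre-activated (IL-1β/TNFα) JNK3 in HepG2 lysates phosphorylates biotin-GST-cJun(1-79), 10 uM ATP; anti-phospho-cJun(Ser73) AlphaScreen read at room temperature, pH 7.6 Tris buffer. Compounds pre-incubated 15 min as titrations.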

[8] = molecular target: 3',5'-cyclic-AMP phosphodiesterase 4B (Homo sapiens) (UniProt Q07343); experiment: qHTS Assay for Inhibitors of PDE-IV (AID 607; active means well fitted activation curve with a large enough effect in the main read-out, with a control signal flat, not every such curve was filed as active); conditions: HEK293 ACTOne CNG channel cells, membrane potential fluorescence; series mostly up to 22.9 µM
Sequence of 3',5'-cyclic-AMP phosphodiesterase 4B (Homo sapiens) (Q07343 whole entry, looked up): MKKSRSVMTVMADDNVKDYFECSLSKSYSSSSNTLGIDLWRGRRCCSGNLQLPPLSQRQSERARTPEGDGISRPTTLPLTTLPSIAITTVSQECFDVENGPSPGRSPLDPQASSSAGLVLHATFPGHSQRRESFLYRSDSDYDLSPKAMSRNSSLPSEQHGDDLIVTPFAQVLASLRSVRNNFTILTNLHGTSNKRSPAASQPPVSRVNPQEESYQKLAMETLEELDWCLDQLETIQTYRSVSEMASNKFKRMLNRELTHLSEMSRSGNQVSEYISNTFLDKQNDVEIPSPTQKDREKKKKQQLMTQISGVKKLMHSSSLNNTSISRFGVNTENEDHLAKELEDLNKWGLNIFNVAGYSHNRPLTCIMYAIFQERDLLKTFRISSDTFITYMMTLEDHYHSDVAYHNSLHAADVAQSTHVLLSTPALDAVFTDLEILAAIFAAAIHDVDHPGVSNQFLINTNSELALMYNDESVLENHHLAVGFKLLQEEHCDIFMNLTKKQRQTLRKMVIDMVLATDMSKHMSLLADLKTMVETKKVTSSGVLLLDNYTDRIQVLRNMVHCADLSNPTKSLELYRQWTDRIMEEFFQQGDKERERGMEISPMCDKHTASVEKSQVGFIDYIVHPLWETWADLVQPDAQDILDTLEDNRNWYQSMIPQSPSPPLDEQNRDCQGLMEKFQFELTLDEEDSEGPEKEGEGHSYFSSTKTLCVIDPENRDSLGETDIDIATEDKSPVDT
How it was run: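 The readout is membrane depolarisation from a cAMP-sensing CNG channel, detected with a potential dye at ex 535/em 590. Cells were HEK293-derived (endogenous PDE-IV) at 1000 cells/well, titrated up to 22.9 uM final.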

[9] = molecular target: Cytochrome P450 3A4 (Homo sapiens) (UniProt P08684); experiment: qHTS Assay for Activators of Cytochrome P450 3A4 (AID 885); conditions: recombinant CYP3A4, Luciferin-PPXE luminescence, 60 min; series mostly up to 57.1 µM; further: nearly all actives have a fitted effect of over 65% in size
Sequence of Cytochrome P450 3A4 (Homo sapiens) (P08684 whole entry, looked up): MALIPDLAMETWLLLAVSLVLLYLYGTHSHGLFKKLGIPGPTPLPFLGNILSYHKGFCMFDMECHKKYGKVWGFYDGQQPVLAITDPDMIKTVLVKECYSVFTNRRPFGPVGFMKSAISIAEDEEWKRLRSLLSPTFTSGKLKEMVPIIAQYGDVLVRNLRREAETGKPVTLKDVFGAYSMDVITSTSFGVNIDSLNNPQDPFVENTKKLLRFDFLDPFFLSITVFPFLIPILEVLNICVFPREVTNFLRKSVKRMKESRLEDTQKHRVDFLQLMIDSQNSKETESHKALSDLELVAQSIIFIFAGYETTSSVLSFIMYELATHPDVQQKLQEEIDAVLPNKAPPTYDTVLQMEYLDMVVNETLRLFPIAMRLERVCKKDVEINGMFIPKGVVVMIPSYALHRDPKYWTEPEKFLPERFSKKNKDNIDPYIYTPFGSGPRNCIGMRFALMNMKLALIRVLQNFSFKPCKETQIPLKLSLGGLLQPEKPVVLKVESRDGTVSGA
How it was run: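 Steps: enzyme/substrate mix dispensed; compound added, 10 min RT; NADPH regeneration solution added, 60 min RT; luciferin detection buffer stops reaction; 20 min later luminescence measured.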

[10] = molecular target: Dual specificity protein kinase CLK4 (Homo sapiens) (UniProt Q9HAZ1); experiment: qHTS Assay for Inhibitors of CDC-like Kinase 4 (Kinase-Glo Assay) (AID 1770); conditions: recombinant Clk4, Kinase-Glo ATP depletion luminescence; series mostly up to 66.7 µM; further: nearly all actives have a fitted effect of over 65% in size; further: potency means the concentration at half of the fitted maximal effect
Sequence of Dual specificity protein kinase CLK4 (Homo sapiens) (Q9HAZ1 whole entry, looked up): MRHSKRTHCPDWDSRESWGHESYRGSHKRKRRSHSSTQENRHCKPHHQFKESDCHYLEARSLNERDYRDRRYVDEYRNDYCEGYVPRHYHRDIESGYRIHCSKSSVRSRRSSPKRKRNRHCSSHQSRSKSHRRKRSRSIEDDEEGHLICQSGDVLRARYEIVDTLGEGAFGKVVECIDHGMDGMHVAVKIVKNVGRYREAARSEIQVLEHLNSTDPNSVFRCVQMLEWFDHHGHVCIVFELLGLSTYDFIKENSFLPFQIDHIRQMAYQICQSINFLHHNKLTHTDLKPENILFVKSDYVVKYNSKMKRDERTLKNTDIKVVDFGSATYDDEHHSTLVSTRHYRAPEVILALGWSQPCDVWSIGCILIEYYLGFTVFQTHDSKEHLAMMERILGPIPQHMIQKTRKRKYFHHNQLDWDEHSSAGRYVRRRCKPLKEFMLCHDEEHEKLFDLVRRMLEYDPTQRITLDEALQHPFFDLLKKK
How it was run: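 Inhibition was judged from remaining ATP, measured by Ultra-Glo luciferase bioluminescence after Clk4 (25 nM) had acted on RS peptide at 1 uM ATP for 4.5 hours, room temperature.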

[11] = molecular target: Dual specificity protein kinase CLK4 (Homo sapiens) (UniProt Q9HAZ1); experiment: qHTS Assay for Inhibitors of CDC-like Kinase 4 (ADP-Glo Assay) (AID 1771); conditions: recombinant CLK4, ADP-Glo luminescence; series mostly up to 80 µM; further: nearly all actives have a fitted effect of over 70% in size; further: potency means the concentration at half of the fitted maximal effect
How it was run: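 25 nM Clk4 with 100 uM RS repeat peptide and 1 uM ATP (final) in buffer with 2 mM MgCl2, 0.5 mM EGTA, 2.5 mM DTT, 0.01% Triton X-100; 1 h at room temperature; ADP-Glo luminescence for ADP formed.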

[12] = molecular target: Dual specificity protein kinase CLK4 (Homo sapiens) (UniProt Q9HAZ1); experiment: qHTS Assay for Inhibitors of CDC-like Kinase 4 (ADP-FP Assay) (AID 1795); conditions: Transcreener ADP fluorescence polarization; series mostly up to 50 µM; further: nearly all actives have a fitted effect of over 60% in size; further: potency means the concentration at half of the fitted maximal effect;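 on activity change, negative = inhibition: recombinant human CLK4 phosphorylating RS repeat peptide at 1 µM ATP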
How it was run: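 Inhibition of ADP formation by 6.25 nM Clk4 is measured using 1 uM ATP and 100 uM RS repeat peptide over one hour. Produced ADP displaces a fluorescent tracer from antibody, lowering polarization.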

[13] = molecular target: Ubiquitin carboxyl-terminal hydrolase 1 (Homo sapiens) (UniProt O94782); experiment: Inhibitors of USP1/UAF1: Pilot qHTS (AID 504865); conditions: purified USP1/UAF1, Ub-rhodamine cleavage fluorescence; series mostly up to 54.9 µM;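 further: rhodamine fluorescence freed from ubiquitin-rhodamine substrate followed over time; top concentration of the series differs between compounds; nearly all actives have a fitted effect of over 35% in size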
Sequence of Ubiquitin carboxyl-terminal hydrolase 1 (Homo sapiens) (O94782 whole entry, looked up): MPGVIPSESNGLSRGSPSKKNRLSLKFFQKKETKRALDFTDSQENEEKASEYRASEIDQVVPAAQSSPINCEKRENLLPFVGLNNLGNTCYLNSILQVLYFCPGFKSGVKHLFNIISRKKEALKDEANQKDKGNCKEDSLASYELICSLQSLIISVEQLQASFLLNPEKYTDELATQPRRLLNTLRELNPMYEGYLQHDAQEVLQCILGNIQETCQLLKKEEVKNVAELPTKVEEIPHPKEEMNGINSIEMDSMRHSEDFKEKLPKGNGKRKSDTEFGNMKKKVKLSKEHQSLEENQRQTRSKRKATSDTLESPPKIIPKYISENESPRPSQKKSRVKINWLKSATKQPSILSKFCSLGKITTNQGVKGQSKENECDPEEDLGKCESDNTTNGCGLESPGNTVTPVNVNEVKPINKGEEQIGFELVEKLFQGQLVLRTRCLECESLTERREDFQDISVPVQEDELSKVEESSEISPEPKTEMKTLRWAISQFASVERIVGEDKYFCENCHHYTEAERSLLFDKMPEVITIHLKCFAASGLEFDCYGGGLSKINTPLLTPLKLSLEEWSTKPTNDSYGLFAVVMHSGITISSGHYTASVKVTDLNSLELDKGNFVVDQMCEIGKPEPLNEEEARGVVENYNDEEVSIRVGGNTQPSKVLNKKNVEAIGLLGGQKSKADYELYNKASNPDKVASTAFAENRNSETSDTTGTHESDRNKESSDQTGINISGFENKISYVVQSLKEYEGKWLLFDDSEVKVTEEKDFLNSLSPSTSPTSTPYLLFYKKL
How it was run: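 Kinetic fluorescence assay: 1nM USP1/UAF1, 15 min compound preincubation, then 150nM Ub-Rho; 480/540 nm.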

[14] = Primary qHTS for small molecule stabilizers of the endoplasmic reticulum resident proteome: Secreted ER Calcium Modulated Protein (SERCaMP) assay (AID 1508630); conditions: SH-SY5Y GLuc-SERCaMP (Gaussia luciferase released on ER calcium loss) secretion, thapsigargin, luminescence; series mostly up to 38.4 µM
How it was run: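 GLuc-SERCaMP-expressing SH-SY5Y cells, pretreated 16 h with compound, are challenged with thapsigargin to empty ER calcium stores; after 4 h, coelenterazine is added directly to the medium and luminescence is imaged.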

[15] = qHTS Assay for Identification of Small Molecule Agonists for Hypoxia Response Element Signaling Pathway (AID 914; active means well fitted activation curve with a large enough effect in the signal ratio, with a control signal flat, not every such curve was filed as active; the % refers to the signal ratio); conditions: ME-180 (cervical carcinoma) HRE-bla reporter, beta-lactamase ratio, CoCl2, 17 h; activation: stronger effect = higher value
How it was run: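 Cells were plated overnight, pin-dosed with compound in a titration series, co-stimulated with EC50 CoCl2 and incubated 17 hours at 37 degrees Celsius. CCF4 substrate was then loaded, and AC50 values came from the 460nm/530nm ratio.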

**Q.** With `COCCn1c(=O)c(C)nc2cnc(OC)nc21` as the compound, how does the Potency [1] read?
**A.** The Potency was over 11.4 µM.

**Q.** What about the activity change, negative = inhibition [2] of the same compound?
**A.** Its activity change, negative = inhibition is -9.91%.

**Q.** What about the activity change, negative = inhibition [3] of the same compound?
**A.** The activity change, negative = inhibition was 5.14%.

**Q.** And the activity, negative = inhibition [4]?
**A.** The activity, negative = inhibition was -16.1%.

**Q.** What about the Potency [5] of the same compound?
**A.** The Potency was over 9.22 µM.

**Q.** What about the Potency [6] of the same compound?
**A.** Its Potency is over 46 µM.

**Q.** What about the Potency [7] of the same compound?
**A.** The Potency was “inactive”.

**Q.** What about the Potency [8] of the same compound?
**A.** The Potency was “inactive”.

**Q.** What about the Potency [9] of the same compound?
**A.** Its Potency is “inactive”.

**Q.** And the Potency [10]?
**A.** Its Potency is “inactive”.

**Q.** And the Potency [11]?
**A.** Its Potency is “inactive”.

**Q.** What about the Potency [12] of the same compound?
**A.** The Potency was “inactive”.

**Q.** And the Potency [13]?
**A.** Its Potency is “inactive”.

**Q.** And the outcome [14]?
**A.** Its outcome is “inactive”.

**Q.** With `COc1ncc2nc(-c3ccc(Cl)cc3)c(=O)n(Cc3cccs3)c2n1` as the compound, how does the Potency [1] read?
**A.** Its Potency is over 11.4 µM.

**Q.** What about the activity change, negative = inhibition [2] of the same compound?
**A.** The activity change, negative = inhibition was -16.7%.

**Q.** What about the activity change, negative = inhibition [3] of the same compound?
**A.** The activity change, negative = inhibition was 2.52%.

**Q.** What about the activity, negative = inhibition [4] of the same compound?
**A.** The activity, negative = inhibition was -18.3%.

**Q.** And the Potency [5]?
**A.** Its Potency is over 9.22 µM.

**Q.** What about the Potency [6] of the same compound?
**A.** Its Potency is over 46 µM.

**Q.** And the Potency [7]?
**A.** Its Potency is “inactive”.

**Q.** And the Potency [8]?
**A.** Its Potency is “inactive”.

**Q.** What about the Potency [10] of the same compound?
**A.** The Potency was “inactive”.

**Q.** What about the Potency [11] of the same compound?
**A.** Its Potency is “inactive”.

**Q.** What about the Potency [12] of the same compound?
**A.** Its Potency is “inactive”.

**Q.** And the Potency [13]?
**A.** Its Potency is “inactive”.

**Q.** And the outcome [14]?
**A.** Its outcome is “inactive”.

**Q.** With `COCCNc1nc(-c2ccoc2)nc2ccccc12` as the compound, how does the Potency [1] read?
**A.** The Potency was over 11.4 µM.

**Q.** And the activity change, negative = inhibition [2]?
**A.** The activity change, negative = inhibition was 1.3%.

**Q.** And the activity change, negative = inhibition [3]?
**A.** The activity change, negative = inhibition was -13.7%.

**Q.** What about the activity, negative = inhibition [4] of the same compound?
**A.** The activity, negative = inhibition was 8.88%.

**Q.** What about the Potency [6] of the same compound?
**A.** The Potency was over 46 µM.

**Q.** What about the Potency [7] of the same compound?
**A.** Its Potency is “inactive”.

**Q.** And the Potency [9]?
**A.** The Potency was “inactive”.

**Q.** What about the Potency [10] of the same compound?
**A.** Its Potency is “inactive”.

**Q.** And the Potency [11]?
**A.** The Potency was “inactive”.

**Q.** And the Potency [12]?
**A.** The Potency was “inactive”.

**Q.** And the Potency [13]?
**A.** The Potency was “inactive”.

**Q.** And the outcome [14]?
**A.** Its outcome is “inactive”.

**Q.** What does the source list for `COc1cccc(Cn2c(=O)c(-c3cccs3)nc3cnc(N4CCOCC4)nc32)c1`?
**A.** Potency [1]: > 11.4 µM; activity change, negative = inhibition [2]: 21.6%; activity change, negative = inhibition [3]: 5.78%; Potency [5]: > 9.22 µM; Potency [6]: > 46 µM; Potency [8]: inactive; Potency [10]: inactive; Potency [11]: inactive; Potency [12]: inactive; Potency [13]: inactive; outcome [14]: inactive

**Q.** For `Cc1noc(C)c1-c1nc(N(C)Cc2ccco2)c2ccccc2n1`, which Potency [1] is on record?
**A.** Its Potency is over 11.4 µM.

**Q.** And the activity change, negative = inhibition [2]?
**A.** Its activity change, negative = inhibition is -1.42%.

**Q.** What about the activity, negative = inhibition [4] of the same compound?
**A.** Its activity, negative = inhibition is -25.7%.

**Q.** What about the Potency [5] of the same compound?
**A.** Its Potency is over 46 µM.

**Q.** And the Potency [6]?
**A.** The Potency was over 46 µM.

**Q.** And the Potency [10]?
**A.** The Potency was 28.2 µM (active).

**Q.** And the Potency [11]?
**A.** The Potency was 35.5 µM (active).

**Q.** And the Potency [12]?
**A.** Its Potency is “inactive”.

**Q.** And the Potency [13]?
**A.** The Potency was “inactive”.

**Q.** And the outcome [14]?
**A.** The outcome was “inactive”.

**Q.** Which Potency [1] does the source give for `O=c1c(-c2cccs2)nc2cnc(Oc3ccccc3)nc2n1Cc1cccs1` here?
**A.** The Potency was over 11.4 µM.

**Q.** What about the activity change, negative = inhibition [2] of the same compound?
**A.** The activity change, negative = inhibition was -14%.

**Q.** What about the activity change, negative = inhibition [3] of the same compound?
**A.** Its activity change, negative = inhibition is 1.21%.

**Q.** What about the activity, negative = inhibition [4] of the same compound?
**A.** Its activity, negative = inhibition is 1.3%.

**Q.** What about the Potency [5] of the same compound?
**A.** The Potency was over 9.22 µM.

**Q.** What about the Potency [7] of the same compound?
**A.** The Potency was “inactive”.

**Q.** And the Potency [8]?
**A.** Its Potency is “inactive”.

**Q.** What about the Potency [9] of the same compound?
**A.** Its Potency is “inactive”.

**Q.** What about the activation [15] of the same compound?
**A.** Its activation is 9.14%.

**Q.** And the Potency [10]?
**A.** Its Potency is “inactive”.

**Q.** What about the Potency [11] of the same compound?
**A.** The Potency was “inactive”.

**Q.** And the Potency [12]?
**A.** The Potency was “inactive”.

**Q.** And the outcome [14]?
**A.** The outcome was “inactive”.

**Q.** Which results are given for `Cc1noc(C)c1-c1ccc2ncnc(Nc3ccccc3)c2c1`?
**A.** Potency [1]: > 11.4 µM; activity change, negative = inhibition [2]: -6.37%; Potency [5]: > 46 µM; Potency [6]: > 46 µM; Potency [7]: inactive; Potency [8]: inactive; Potency [10]: 6.31 µM (active); Potency [11]: 7.94 µM (active); Potency [12]: 10 µM (active); Potency [13]: inactive; outcome [14]: inactive
